Results on 85 compounds are retold here after PubChem BioAssay AID624132 (Broad Institute, 2012).

Structures are written as SMILES. Screen size: about 1,600 compounds; about 1,500 (94%) were called active. So high a share suggests a set chosen from earlier hits. Only a sample is shown. Entries with a potency or affinity are not part of this list. Records with an inconclusive call do not appear. Values without a mark were called inactive.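 The calls were made as follows: active = signal drop with fitted half-maximal concentration at most twice the top valid dose for that sample; inconclusive = flat fit between 30 and 70% inhibition, or poor curve fit; inactive = the rest.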

A short description of the assay: Shn3 3'UTR reporter inhibitors, dose response, cell-based, Clone20 osteoblasts, firefly luciferase, cherry-picked (AID 624132). Particulars: Clone20 osteoblast Shn3 3'UTR firefly luciferase, 24 h; series mostly up to 35 µM; activity change, negative = inhibition: at the top concentration.
As to `CC(Cc1cccs1)NC(=O)Nc1ccc(F)cc1` (stereo not given), the “activity change, negative = inhibition” value was -3.91%. Under `CCN1C(=O)[C@H]2[C@@H](c3ccc(-c4ccc(OC)cc4)cc3)N3CCC[C@@]3(C(=O)OC)[C@H]2C1=O` stands -16.5%. The value for `COc1ccc(N(C)C(=O)c2ccc3snnc3c2)cc1` was -3.31%; that for `CC(=O)N1N=C(c2ccccc2)OC1c1ccc([N+](=O)[O-])s1` (stereo not given) was -37.6%. The value for `Fc1ccccc1N1CCN(Cc2nc(-c3ccccc3)no2)CC1` was 24.1%; that for `O=C(COC(=O)/C=C/c1ccc(OC(F)F)cc1)Nc1ccc2[nH]c(=O)[nH]c2c1` was -5.42%. As for `CCOc1ccc(NS(=O)(=O)c2cc(C(=O)NCCN3CCOCC3)ccc2C)cc1`, the “activity change, negative = inhibition” value is 11.4%. The value for `COCc1nn2c(N)c(C#N)cnc2c1-c1ccccc1` was 11.5%; that for `NC(=O)NC(CC(=O)NCCc1ccccn1)c1ccccc1Cl` (stereo not given) was 2.62%; that for `CCOC(=O)c1[nH]c(C)c(/C(O)=C2\C(=O)C(=O)N(CCCN3CCOCC3)C2c2cccs2)c1C` (stereo not given) was 29.2%. The value for `Cc1cc(-n2c(C)cc(C(=O)CSc3nncn3C)c2C)no1` was 21.8%; that for `CSCCC(NC(=O)c1ccccc1)C(=O)OCC(=O)N(C)CCC#N` (stereo not given) was 5.19% [at 8 µM]; that for `COc1ccc(C(=O)OCC(=O)Nc2ccc3[nH]c(=O)[nH]c3c2)cc1` was 6.22%.

As for `Cc1csc(=O)n1CCC(=O)N(C)Cc1c(F)cccc1Cl`, the “activity change, negative = inhibition” value was 6.18%. The value for `COc1ccc(C(=O)OCC(=O)Nc2ncc([N+](=O)[O-])s2)cc1OC` was 21.4%; that for `OC(c1ccccc1)C(O)C(c1ccccc1)N1CCCCC1` (stereo not given) was -2.22%; that for `CCCOc1ccc2oc(=O)c3c(c2c1)CCCN3C(=O)CN1CCN(c2ncccn2)CC1` was 125%. The value for `COc1ccc(N2C(=O)C(CC(=O)Nc3ccccc3)N(Cc3ccc(OC)c(OC)c3)C2=O)cc1` (stereo not given) was 7.36%; that for `CSc1cccc(NC(=O)N2CCCC(CNS(=O)(=O)Cc3ccccc3)C2)c1` (stereo not given) was -20.4%.

Regarding `CCn1cc(CNCc2cn(-c3ccccc3C)nc2-c2ccc(OC)c(F)c2)cn1`, the “activity change, negative = inhibition” value is -3.08%. The value for `CC(C)(C)N(Cc1ccccc1)C(=O)COC(=O)CCc1c[nH]c2ccccc12` was -6.52%; that for `Oc1c(C(c2cccs2)N2CCC3(CC2)OCCO3)sc2ncnn12` (stereo not given) was -5.82%.

With `COc1ccc(S(=O)(=O)NCCC(=O)OCC(=O)NC2CC2)cc1`, the “activity change, negative = inhibition” value was 79.6%. Under `CC1=NN(c2cccc([N+](=O)[O-])c2)C(=O)C1` stands 4.22%.

For `CN=C1c2cc3cc(OC)ccc3n2CCN1Cc1ccccc1`, the “activity change, negative = inhibition” value is -18.3%. Under `Cc1noc(C)c1COC(=O)[C@@H](NC(=O)c1ccccc1)C(C)C` stands -11.5%; under `CCCCC[C@H]1CN(Cc2ccc(OC)cc2)C(=O)[C@@H]1CC(=O)NCc1ccccc1`, -56.9%. Under `Cc1ccc(NC(=O)CN(C)C(=O)COc2cc(F)ccc2[N+](=O)[O-])cc1` stands -9.91%; under `Cc1cc(C)cc(C(=O)NCC(=O)OCC(=O)NCC(F)(F)F)c1`, 11.4%; under `Nc1c(Br)cc2c(c1Br)C(O)c1ccccc1-2` (stereo not given), 27.3%. The value for `O=C(CSc1nnc(Nc2ccccc2)s1)NC1CCS(=O)(=O)C1` (stereo not given) was 16.4%. As to `CN(C(=O)CSc1nc(-c2cccs2)nc2ccccc12)C1CCS(=O)(=O)C1` (stereo not given), the “activity change, negative = inhibition” value was -7.83%. The value for `CN(CC(=O)NCc1ccc2c(c1)OCO2)S(=O)(=O)c1ccc(Br)s1` was -3.96%; that for `Cn1cccc1Cc1nnc(SCC(=O)NCCc2ccccc2)n1-c1ccc(F)cc1` was -16.1%. The value for `O=C(NC(NC(=S)Nc1c(Cl)cc(Cl)cc1Cl)C(Cl)(Cl)Cl)OCc1ccccc1` (stereo not given) was -68.3%. The value for `COc1ccc(-c2nnn(CC(=O)Nc3ccc4c(c3)OCCO4)n2)cc1OC` was -6.19%. Turning to `O=C(CSc1nc(C(F)(F)F)cc(=O)[nH]1)N1CCCC1`, the “activity change, negative = inhibition” value is -20.5%. Under `Cc1nc2ncnn2c(C)c1Cc1cccc(F)c1` stands -14.1%.

Turning to `CCOC(=O)C1CCN(C(=O)C(C)N(c2ccc(Oc3ccccc3)cc2)S(C)(=O)=O)CC1` (stereo not given), the “activity change, negative = inhibition” value is -14.2%. The value for `CCOc1ccc(Br)cc1C1=CC(=O)C[C@H](c2ccc(OC)cc2)C1` was -22.4%.

For `COc1ccccc1-n1ccnc(SCC(=O)NCc2ccccc2Cl)c1=O`, the “activity change, negative = inhibition” value was -16.1%. For the compound `Cc1ccc(NC(=O)NCCCN2CCOCC2)cc1`, the “activity change, negative = inhibition” value is 12.6%.

As to `Nc1cc(=O)[nH]c(SCC(=O)Nc2cccc([N+](=O)[O-])c2)n1`, the “activity change, negative = inhibition” value is 10.6%. The value for `CCOC(=O)C1=C(C)N(CCCC(=O)O)C(=O)NC1c1ccc2ccccc2c1` (stereo not given) was 6.64%; that for `CCc1c(O)nc(SCC(=O)Nc2ccccc2)n(-c2ccccc2)c1=O` was 15.3%. Take `O=C(CN1C(=O)C2CCCCC2C1=O)NC1CCCc2ccccc21` (stereo not given): the “activity change, negative = inhibition” value is 8.86%. On to `Cc1cc(Sc2ccc([N+](=O)[O-])cn2)ccc1Br`, for which the “activity change, negative = inhibition” value was 22%. Consider `Cc1ccc(S(=O)(=O)N2CCCCC2)cc1NS(=O)(=O)c1ccccc1F`, for which the “activity change, negative = inhibition” value was -79.1%.

Consider `O=c1c2ccccc2c(C=Nc2ccccc2O)c(O)n1-c1nccs1`, for which the “activity change, negative = inhibition” value was -5.72%.

With `COc1ccccc1-n1c(SCC(=O)Nc2cc(C)on2)nc2c(c1=O)SCC2`, the “activity change, negative = inhibition” value was -19.3%. As to `O=S(=O)(c1ccc(Cl)cc1)n1ccc2cccnc21`, the “activity change, negative = inhibition” value is -26.5%. `O=C(NCCCn1ccnc1)C(=O)NCC1OCCCN1S(=O)(=O)c1ccccc1` (stereo not given): the “activity change, negative = inhibition” value is 3.7%.

Turning to `O=C(NCCNC(=O)Oc1cccc2ccccc12)Oc1cccc2ccccc12`, the “activity change, negative = inhibition” value was 48.5%. `O=C(CSc1nc2ncc(Cl)cc2[nH]1)N1CCOCC1`: the “activity change, negative = inhibition” value was 17.4%. Under `C[C@@H]1CC=C[C@H]2[C@H]1C(=O)N(Cc1ccccc1)[C@H]2c1cccc([N+](=O)[O-])c1` stands -18.7%. The value for `CC(=O)Nc1sc2c(c1-c1nc3ccccc3s1)CCN(C(C)C)C2` was -66.9%. The value for `COc1cc(C(=O)OCC(=O)NC2CCCCCC2)ccc1OCC(C)C` was -25.6%; that for `Cc1ccc(NC(=O)C2CCCN(S(=O)(=O)c3c(C)noc3C)C2)cc1` (stereo not given) was 59.3%; that for `CCO[C@@H]1OC(C(=O)NC2CC2)=C[C@H](c2coc3ccccc3c2=O)[C@H]1CCCO` was 0.737%.

With `O=C(Nc1cccc(S(=O)(=O)NC2=NCCC2)c1)C1CC(=O)N(c2ccc3c(c2)OCCO3)C1` (stereo not given), the “activity change, negative = inhibition” value was 0.562%.

As for `CCOC(=O)CNC(=O)C1(NC(=O)CNC(=O)OCc2ccccc2)CCCC1`, the “activity change, negative = inhibition” value is 38.8%. In the case of `O=C(NNc1ccccc1)C(=O)NNS(=O)(=O)c1ccc(CCCl)cc1`, the “activity change, negative = inhibition” value is -0.537%.

For `Cc1ccc(C(=O)N2CCN(C)CC2)cc1S(=O)(=O)N1CCCCCC1`, the “activity change, negative = inhibition” value is -10.2%. In the case of `CCN(CC)S(=O)(=O)c1ccc(N(C)Cc2cccc(OC)c2OC)nc1`, the “activity change, negative = inhibition” value is -35.1%.

With `Cc1cc(C(=O)Cn2cnc3cc(F)ccc3c2=O)c(C)n1C1CC1`, the “activity change, negative = inhibition” value is -59.4%. With `COc1ccc(S(=O)(=O)N2CCOCC2)cc1NC(=O)COC(=O)CC1CC2CCC1C2` (stereo not given), the “activity change, negative = inhibition” value is -38%. The value for `COc1cc(OC)cc(C(=O)OCC(=O)Nc2ccc(F)cc2F)c1` was -2.85%. `Fc1ccccc1N=C1NN=C(c2ccccc2)CS1`: the “activity change, negative = inhibition” value is -45%. Under `Nc1nc(=S)[nH]c2c1C1(CCCCC1)Cc1ccccc1-2` stands 15.5%. The value for `CCCCCCC#Cc1ccc2c(c1)COc1c3ccccc3nn1-2` was 57%; that for `O=C1N/C(=C/c2ccc(N3CCOCC3)o2)C(=O)N1c1ccccc1` was 38.1%; that for `Cc1ccccc1N/C(=N/S(=O)(=O)c1ccccc1)c1ccc(F)cc1` was -1.16%.

For the compound `C[C@@H]1CN([C@H](C)CO)C(=O)CCCn2nncc2CO[C@H]1CN(C)S(=O)(=O)c1ccc2c(c1)OCCCO2`, the “activity change, negative = inhibition” value is -2.03%. Under `C[C@@H]1CN([C@H](C)CO)C(=O)c2cc(Br)cnc2O[C@H]1CN(C)C(=O)Cc1ccncc1` stands -2.88%. As to `Cc1cc(C)n(-c2cc(-n3nc(C)cc3C)ncn2)n1`, the “activity change, negative = inhibition” value was -6.51%. Under `OCCNc1nc(Nc2ccc(Cl)cc2)nc(N2CCCC2)n1` stands -42.6%; under `COc1c(C)cc(C(=O)C2CCCN(C(=O)c3cccc(-n4cccn4)c3)C2)cc1C` (stereo not given), -0.537%. Under `CC1CCN(C(=O)c2ccc(N3C(=O)C4CCC(C)CC4C3=O)cc2)CC1` (stereo not given) stands 12%. The value for `O=C(Cc1ccccc1)NCCS(=O)c1ccc(Cl)cc1` (stereo not given) was 12.2%; that for `CSc1nnc(-c2ccco2)n1-c1ccccc1` was -27%. Take `CCn1nnc2cc(C(=O)Nc3cc(Cl)ccc3C)ccc21`: the “activity change, negative = inhibition” value is 7.36%. As to `O=C(CSc1nc2[nH]ncc2c(=O)[nH]1)Nc1ccccc1C(F)(F)F`, the “activity change, negative = inhibition” value is 3.2%.

`CC(C)c1c(O)c2c(n(-c3ccccc3)c1=O)CCCC2`: the “activity change, negative = inhibition” value is -1.82%. For `Cc1ccc(C(=O)Nc2ccc3c(c2)C(=O)N(CC2CCCO2)C3=O)cc1` (stereo not given), the “activity change, negative = inhibition” value was 43.8%. The value for `O=C(CCS(=O)(=O)c1ccccc1)Nc1nc2c(s1)CCCC2` was 25.6%.
